Article PMC5540273 (PLoS ONE, 2017)

Experiments:
Conditions in all cases: concentration: 1 μM, replicates: in singlicate; n = 1
[1] = tested on: PAK3
[2] = tested on: PAK4
[3] = tested on: PAK6
[4] = tested on: PAK7
[5] = tested on: T1, PCTK1
T1 construct: gene CDK16

[6] = tested on: T2, PCTK2
T2 construct: gene CDK17

[7] = tested on: T3, PCTK3
T3 construct: gene CDK18

[8] = tested on: PDGFRA
[9] = tested on: PDGFRB
[10] = tested on: PDPK1
[11] = tested on: PFTAIRE2
[12] = tested on: T4, PFTK1
T4 construct: gene CDK14

[13] = tested on: PHKG1
[14] = tested on: PHKG2
[15] = tested on: PIK3C2B
[16] = tested on: PIK3C2G
[17] = tested on: PIK3CA
[18] = tested on: PIK3CB
[19] = tested on: PIK3CD
[20] = tested on: PIK3CG
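Note: KINOMEscan kinase panel screen.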

Structure (SMILES)	%Inh [1]	%Inh [2]	%Inh [3]	%Inh [4]	%Inh [5]	%Inh [6]	%Inh [7]	%Inh [8]	%Inh [9]	%Inh [10]	%Inh [11]	%Inh [12]	%Inh [13]	%Inh [14]	%Inh [15]	%Inh [16]	%Inh [17]	%Inh [18]	%Inh [19]	%Inh [20]
Cc1ccc(NC(=O)Nc2ccc(Cl)c(C(F)(F)F)c2)cc1-c1ccc(C(=O)Nc2ccncc2)cc1 [GSK1398470]	22%	0%	0%	2%	0%	6%	14%	19%	97.5%	26%	21%	0%	23%	4%	0%	2%	9%	0%	0%	10%
Cc1cccc2c(-c3ccncn3)c(-c3ccc(F)cc3)nn12 [GW515532]	29%	0%	0%	3%	0%	0%	0%	0%	10%	17%	9%	8%	0%	0%	0%	0%	0%	0%	5%	0%
Cc1ccccc1-c1cc(-c2c[nH]nc2-c2ccccn2)ccn1 [GW680061]	0%	0%	0%	0%	2%	7%	20%	0%	41%	0%	0%	0%	0%	0%	0%	0%	0%	0%	4%	0%
COc1nccc(-c2c(-c3ccc(F)cc3)ncn2CCCN2CCOCC2)n1 [SB-282852]	0%	0%	9%	7%	6%	0%	0%	17%	0%	0%	0%	0%	13%	0%	8%	8%	0%	0%	0%	37%
O=c1cc(N2CCOCC2)nc2n(Cc3ccccc3F)ccn12 [GSK2297428]	24%	0%	0%	9%	0%	0%	0%	0%	8%	0%	0%	23%	0%	0%	2%	0%	6%	94.5%	32%	24%
Fc1ccc(-c2nn3cccc(F)c3c2-c2ccncc2)cc1 [GW475620]	20%	0%	0%	0%	6%	0%	0%	0%	3%	0%	0%	20%	0%	0%	0%	15%	0%	0%	25%	0%
CS(=O)(=O)CCNCc1nc(-c2ccc3ncnc(Nc4ccc(OCc5ccccc5)c(Cl)c4)c3c2)cs1.Cl [GW582764]	24%	0%	0%	0%	6%	0%	17%	0%	8%	0%	7%	3%	0%	0%	0%	0%	0%	0%	0%	0%
COc1cccc(NC(=O)Nc2ccc(C)c(-c3ccc(C(=O)Nc4ccncc4)cc3)c2)c1 [GSK1398474]	27%	0%	0%	26%	0%	11%	13%	48%	100%	27%	27%	0%	0%	17%	100%	0%	99.9%	0%	0%	99.9%
c1ccc(-c2ccnc3[nH]ccc23)cc1 [SB-693578]	0%	0%	4%	4%	7%	0%	24%	0%	0%	0%	9%	9%	0%	0%	0%	0%	0%	0%	0%	0%
O=C(Nc1n[nH]c2nc(-c3cccs3)c(Br)cc12)C1CC1 [SB-735297]	0%	0%	3%	0%	28%	40%	6%	0%	43%	0%	18%	14%	0%	0%	0%	0%	0%	22%	0%	10%
CS(=O)(=O)Cc1ccc(Nc2nccc(-c3c(-c4cccc(NC(=O)C5CCCCC5)c4)nn4ncccc34)n2)cc1 [GSK350559]	0%	13%	19%	2%	20%	0%	12%	53%	93.9%	1%	0%	18%	4%	9%	0%	27%	12%	4%	0%	4%
CC(C)c1ccc(O)cc1Nc1ccnc2ccc(C(F)(F)F)cc12 [GW482059]	0%	0%	0%	0%	2%	0%	0%	3%	10%	18%	1%	0%	0%	0%	0%	15%	0%	0%	25%	0%
